Source: the supplement of paper PMC11732987, “Enantioselective OTUD7B fragment discovery through chemoproteomics screening and high-throughput optimisation” (Communications Chemistry, 2025)

Legend:
Assay in all cases: log2 ratio of Biotin-Ahx-Ub-VS probe labelling (fragment/DMSO); higher = less target engagement (more negative = stronger competition), active = hit call of the paper (q ≤ 0.05, log2 ratio ≤ -1)
Settings in all cases: compound concentration: 200 uM; treatment time: 3 h
[1] = molecular target: USP16 (UniProt Q9Y5T5)
Outline: (§1)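 Labelled DUBs from HEK293T lysate were NeutrAvidin-enriched, digested with LysC and trypsin, and run by diaPASEF LC-MS/MS. Before that, each 495 µg sample in Tris/CHAPS/IGEPAL buffer with protease inhibitors was treated in triplicate with fragment at 200 µM or vehicle for 3 h, then with Biotin-Ahx-Ub-VS at 0.5 µM final for 1 h. Values are average log2 ratios of fragment over vehicle by unpaired t-test, based on global-median-normalised Spectronaut label-free quantities from proteins with ≥2 unique peptides.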

[2] = molecular target: T1, USP19 (UniProt O94966)
T1 sequence (whole entry): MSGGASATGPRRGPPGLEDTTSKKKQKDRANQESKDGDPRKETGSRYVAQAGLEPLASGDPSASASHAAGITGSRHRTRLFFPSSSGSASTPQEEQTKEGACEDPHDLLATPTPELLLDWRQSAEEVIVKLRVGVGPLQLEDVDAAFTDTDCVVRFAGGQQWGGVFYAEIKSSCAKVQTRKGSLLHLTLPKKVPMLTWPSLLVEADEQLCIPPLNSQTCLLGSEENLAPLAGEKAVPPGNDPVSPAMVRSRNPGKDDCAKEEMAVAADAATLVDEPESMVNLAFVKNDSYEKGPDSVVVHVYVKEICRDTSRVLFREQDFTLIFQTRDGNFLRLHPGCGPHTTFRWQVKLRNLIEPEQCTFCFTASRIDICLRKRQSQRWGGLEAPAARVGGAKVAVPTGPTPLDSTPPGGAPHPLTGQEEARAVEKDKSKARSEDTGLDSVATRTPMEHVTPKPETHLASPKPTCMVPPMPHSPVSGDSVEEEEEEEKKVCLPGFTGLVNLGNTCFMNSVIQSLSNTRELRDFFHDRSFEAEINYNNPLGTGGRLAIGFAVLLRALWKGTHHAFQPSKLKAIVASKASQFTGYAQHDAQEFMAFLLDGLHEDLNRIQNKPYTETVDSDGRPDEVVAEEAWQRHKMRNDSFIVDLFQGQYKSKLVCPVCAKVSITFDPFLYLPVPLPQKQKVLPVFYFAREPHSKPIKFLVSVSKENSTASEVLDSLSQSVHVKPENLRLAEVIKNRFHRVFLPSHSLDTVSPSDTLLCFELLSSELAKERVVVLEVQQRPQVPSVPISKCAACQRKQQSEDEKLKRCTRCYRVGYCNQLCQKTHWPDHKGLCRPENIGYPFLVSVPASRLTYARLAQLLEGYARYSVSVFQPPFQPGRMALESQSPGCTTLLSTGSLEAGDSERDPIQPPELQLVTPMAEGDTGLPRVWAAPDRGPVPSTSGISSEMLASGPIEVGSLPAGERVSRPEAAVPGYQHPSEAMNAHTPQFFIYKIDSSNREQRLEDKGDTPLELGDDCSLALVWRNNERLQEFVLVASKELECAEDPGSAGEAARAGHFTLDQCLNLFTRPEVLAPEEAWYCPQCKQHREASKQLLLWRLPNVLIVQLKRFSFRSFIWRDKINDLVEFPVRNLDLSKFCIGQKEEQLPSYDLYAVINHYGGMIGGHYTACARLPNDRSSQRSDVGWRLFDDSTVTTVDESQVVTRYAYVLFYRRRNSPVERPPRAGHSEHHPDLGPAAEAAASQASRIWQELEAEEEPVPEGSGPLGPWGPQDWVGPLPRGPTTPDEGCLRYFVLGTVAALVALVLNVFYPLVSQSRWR
Outline: as §1

[3] = molecular target: USP24 (UniProt Q9UPU5)
Outline: as §1

[4] = molecular target: T2, USP25 (UniProt Q9UHP3)
T2 sequence (whole entry): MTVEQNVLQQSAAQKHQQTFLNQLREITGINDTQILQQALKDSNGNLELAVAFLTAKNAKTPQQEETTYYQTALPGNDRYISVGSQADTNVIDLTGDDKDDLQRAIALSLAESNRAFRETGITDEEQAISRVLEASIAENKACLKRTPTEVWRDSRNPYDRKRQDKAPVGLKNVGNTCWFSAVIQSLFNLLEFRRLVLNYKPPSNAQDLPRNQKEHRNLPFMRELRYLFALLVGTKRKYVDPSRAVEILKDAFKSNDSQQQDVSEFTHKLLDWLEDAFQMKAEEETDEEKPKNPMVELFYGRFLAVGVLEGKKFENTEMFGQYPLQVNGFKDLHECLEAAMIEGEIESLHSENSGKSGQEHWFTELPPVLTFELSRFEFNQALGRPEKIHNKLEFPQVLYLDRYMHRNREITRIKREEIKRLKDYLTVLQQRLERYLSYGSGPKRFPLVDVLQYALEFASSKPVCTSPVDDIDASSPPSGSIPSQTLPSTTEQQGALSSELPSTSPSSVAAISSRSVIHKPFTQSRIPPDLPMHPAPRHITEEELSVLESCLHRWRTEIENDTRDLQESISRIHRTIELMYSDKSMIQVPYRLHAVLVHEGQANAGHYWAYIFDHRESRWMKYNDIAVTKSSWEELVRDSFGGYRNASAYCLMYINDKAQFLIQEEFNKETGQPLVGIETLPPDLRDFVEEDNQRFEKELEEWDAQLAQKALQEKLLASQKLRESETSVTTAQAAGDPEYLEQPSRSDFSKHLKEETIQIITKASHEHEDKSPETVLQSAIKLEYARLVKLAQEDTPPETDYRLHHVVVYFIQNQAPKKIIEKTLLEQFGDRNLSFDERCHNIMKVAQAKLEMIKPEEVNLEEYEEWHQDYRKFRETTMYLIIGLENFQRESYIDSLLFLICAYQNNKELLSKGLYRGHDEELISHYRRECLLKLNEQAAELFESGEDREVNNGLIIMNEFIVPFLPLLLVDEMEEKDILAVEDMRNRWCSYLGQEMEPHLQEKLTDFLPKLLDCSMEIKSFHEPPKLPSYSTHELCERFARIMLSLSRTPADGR
Outline: as §1

[5] = molecular target: T3, USP28 (UniProt Q96RU2)
T3 sequence (whole entry): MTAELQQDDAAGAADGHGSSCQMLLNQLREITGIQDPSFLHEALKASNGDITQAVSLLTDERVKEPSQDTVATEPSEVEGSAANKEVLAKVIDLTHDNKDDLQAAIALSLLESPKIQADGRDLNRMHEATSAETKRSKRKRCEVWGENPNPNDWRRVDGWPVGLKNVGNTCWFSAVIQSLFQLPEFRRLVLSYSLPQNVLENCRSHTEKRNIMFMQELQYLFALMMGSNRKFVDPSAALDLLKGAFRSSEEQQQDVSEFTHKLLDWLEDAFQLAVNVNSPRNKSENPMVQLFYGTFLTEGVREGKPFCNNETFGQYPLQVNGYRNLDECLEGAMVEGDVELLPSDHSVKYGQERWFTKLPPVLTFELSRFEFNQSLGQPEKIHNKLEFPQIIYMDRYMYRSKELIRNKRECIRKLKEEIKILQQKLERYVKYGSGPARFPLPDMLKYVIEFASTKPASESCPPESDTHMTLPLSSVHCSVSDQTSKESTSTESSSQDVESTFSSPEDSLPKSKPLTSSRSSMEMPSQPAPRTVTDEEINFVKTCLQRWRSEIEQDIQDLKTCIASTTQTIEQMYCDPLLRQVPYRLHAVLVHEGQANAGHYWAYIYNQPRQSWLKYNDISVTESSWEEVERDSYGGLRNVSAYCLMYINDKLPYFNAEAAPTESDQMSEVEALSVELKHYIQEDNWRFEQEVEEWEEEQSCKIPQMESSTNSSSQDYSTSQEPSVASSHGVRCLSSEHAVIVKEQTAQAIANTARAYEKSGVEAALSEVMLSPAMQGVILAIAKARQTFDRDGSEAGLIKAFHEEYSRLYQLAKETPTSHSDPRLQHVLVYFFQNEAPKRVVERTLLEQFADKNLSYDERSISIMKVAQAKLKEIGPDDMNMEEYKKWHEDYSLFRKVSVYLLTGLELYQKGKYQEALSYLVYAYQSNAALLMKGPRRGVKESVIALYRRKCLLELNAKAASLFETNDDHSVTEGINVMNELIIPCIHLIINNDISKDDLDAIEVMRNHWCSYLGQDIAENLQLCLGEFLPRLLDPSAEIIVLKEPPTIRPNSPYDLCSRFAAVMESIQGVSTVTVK
Outline: as §1

Measured: log2 ratio of Biotin-Ahx-Ub-VS probe labelling

Sequence of USP24 (Q9UPU5 whole entry): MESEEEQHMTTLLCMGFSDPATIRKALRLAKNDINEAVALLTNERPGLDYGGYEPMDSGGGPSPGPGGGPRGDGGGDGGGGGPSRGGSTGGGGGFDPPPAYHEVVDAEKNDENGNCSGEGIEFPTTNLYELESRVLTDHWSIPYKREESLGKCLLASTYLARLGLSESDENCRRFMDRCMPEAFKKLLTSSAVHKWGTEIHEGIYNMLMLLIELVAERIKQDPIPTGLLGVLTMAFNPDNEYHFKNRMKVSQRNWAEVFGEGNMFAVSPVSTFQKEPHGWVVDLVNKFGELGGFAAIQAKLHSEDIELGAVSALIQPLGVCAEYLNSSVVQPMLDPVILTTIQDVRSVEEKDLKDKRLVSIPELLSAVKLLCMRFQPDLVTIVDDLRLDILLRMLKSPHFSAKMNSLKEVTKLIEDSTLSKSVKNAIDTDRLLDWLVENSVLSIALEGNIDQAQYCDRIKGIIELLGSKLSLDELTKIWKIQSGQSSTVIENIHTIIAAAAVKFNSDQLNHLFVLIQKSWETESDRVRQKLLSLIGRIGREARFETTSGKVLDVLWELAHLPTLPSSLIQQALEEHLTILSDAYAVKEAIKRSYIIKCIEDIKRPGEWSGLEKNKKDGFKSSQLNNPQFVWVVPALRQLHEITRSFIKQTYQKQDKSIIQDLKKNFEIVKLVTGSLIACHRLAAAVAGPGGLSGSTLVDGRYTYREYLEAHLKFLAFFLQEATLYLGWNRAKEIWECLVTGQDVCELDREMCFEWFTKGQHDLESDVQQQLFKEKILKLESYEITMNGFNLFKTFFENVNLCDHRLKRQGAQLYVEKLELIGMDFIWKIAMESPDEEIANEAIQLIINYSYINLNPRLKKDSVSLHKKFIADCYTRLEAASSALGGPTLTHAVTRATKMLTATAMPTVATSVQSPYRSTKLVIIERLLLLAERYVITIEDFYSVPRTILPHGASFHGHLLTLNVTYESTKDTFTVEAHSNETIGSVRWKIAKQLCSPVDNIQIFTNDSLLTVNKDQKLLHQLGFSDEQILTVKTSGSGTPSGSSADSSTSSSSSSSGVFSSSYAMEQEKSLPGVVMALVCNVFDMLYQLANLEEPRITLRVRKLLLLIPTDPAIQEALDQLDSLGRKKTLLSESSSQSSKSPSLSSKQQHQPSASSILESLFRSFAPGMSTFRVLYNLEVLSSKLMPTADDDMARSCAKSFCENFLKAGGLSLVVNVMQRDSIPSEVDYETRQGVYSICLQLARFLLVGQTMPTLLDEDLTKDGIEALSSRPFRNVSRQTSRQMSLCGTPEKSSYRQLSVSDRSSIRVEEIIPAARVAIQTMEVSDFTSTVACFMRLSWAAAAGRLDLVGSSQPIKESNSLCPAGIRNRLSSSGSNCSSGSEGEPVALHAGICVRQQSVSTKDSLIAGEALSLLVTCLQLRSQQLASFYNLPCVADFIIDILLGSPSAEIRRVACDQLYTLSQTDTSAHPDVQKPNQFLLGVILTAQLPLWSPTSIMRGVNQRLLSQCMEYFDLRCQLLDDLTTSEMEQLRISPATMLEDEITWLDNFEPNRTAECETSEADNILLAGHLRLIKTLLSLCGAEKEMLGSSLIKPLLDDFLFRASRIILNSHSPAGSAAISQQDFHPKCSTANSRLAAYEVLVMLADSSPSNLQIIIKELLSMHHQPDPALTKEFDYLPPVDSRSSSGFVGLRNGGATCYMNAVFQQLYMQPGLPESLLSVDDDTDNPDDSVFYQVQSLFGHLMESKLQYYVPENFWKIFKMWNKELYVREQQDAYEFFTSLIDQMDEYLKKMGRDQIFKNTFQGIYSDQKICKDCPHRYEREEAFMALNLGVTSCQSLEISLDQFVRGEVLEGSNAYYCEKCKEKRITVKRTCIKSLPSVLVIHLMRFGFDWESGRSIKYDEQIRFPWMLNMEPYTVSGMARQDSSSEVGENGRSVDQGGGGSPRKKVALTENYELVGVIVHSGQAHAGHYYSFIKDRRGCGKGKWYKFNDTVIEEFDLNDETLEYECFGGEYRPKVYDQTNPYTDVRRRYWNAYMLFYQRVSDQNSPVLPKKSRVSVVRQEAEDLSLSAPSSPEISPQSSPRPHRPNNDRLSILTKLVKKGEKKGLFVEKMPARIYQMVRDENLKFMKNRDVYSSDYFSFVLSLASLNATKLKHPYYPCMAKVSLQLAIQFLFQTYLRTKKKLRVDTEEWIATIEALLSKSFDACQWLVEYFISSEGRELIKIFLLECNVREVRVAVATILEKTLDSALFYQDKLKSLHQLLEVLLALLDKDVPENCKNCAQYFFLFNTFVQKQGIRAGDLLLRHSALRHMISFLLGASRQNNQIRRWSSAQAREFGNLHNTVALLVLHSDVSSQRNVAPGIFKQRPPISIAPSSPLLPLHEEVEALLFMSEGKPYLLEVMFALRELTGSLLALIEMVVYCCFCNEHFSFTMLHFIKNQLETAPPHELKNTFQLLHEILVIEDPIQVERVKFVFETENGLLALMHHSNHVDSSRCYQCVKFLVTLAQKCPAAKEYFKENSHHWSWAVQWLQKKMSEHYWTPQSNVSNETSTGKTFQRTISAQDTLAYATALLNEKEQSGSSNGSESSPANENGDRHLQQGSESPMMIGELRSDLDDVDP
Sequence of USP16 (Q9Y5T5 whole entry, looked up, the tested form may be a part): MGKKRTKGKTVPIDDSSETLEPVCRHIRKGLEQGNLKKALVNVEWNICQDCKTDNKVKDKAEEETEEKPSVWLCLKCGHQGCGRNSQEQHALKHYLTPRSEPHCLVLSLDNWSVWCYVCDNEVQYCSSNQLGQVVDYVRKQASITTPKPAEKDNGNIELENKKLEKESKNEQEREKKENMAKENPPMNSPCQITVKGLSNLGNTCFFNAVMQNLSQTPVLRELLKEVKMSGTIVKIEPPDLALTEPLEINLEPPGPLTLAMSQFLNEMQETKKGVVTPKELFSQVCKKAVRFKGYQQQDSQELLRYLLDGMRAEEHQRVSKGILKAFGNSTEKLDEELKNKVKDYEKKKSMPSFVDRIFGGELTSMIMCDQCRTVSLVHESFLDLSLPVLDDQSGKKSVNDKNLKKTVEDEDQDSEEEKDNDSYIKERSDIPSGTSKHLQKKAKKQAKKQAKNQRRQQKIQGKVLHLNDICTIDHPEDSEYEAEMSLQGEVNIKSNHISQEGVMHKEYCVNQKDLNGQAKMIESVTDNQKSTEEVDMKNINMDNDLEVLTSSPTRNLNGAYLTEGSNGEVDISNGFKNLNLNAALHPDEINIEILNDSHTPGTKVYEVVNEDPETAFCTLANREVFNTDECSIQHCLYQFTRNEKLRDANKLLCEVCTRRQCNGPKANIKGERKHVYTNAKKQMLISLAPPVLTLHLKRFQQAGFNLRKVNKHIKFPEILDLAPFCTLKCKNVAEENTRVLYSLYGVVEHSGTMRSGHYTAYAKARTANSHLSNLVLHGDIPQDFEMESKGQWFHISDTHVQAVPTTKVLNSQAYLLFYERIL

O=C(CCl)N[C@H]1CCS(=O)(=O)c2ccccc21
inactive: [1] -0.601 | [2] -0.274 | [3] -0.386 | [4] -0.264 | [5] -0.582
